Reference: PubChem BioAssay (Tox21)
Unmarked numbers belong to inactive results. Results filed as inconclusive are left out. A call without a number means that no potency is given here. The source made the active and inactive calls. Unless noted, calls come from the whole dose curve; as a rule, active = well fitted curve in the direction sought with a large enough effect in the repeat runs; inconclusive = weak or mixed curves; inactive = no such curve, though single readings can be large; an effect the other way counts as inactive or inconclusive.

Assays:
[1] = qHTS assay to identify small molecule agonists of the RXR signaling pathway - cell viability counter screen (AID 1159529);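 note: HEK 293T cells carrying an RXR-alpha UAS beta-lactamase reporter; nearly all actives have a fitted effect of over 50% in size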
Procedure, shortened: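 Counter screen: CellTiter-Glo luminescence. Cells: RXR-alpha-UAS-bla HEK 293T. Medium: 2% charcoal-stripped FBS. Treatment: 16 h, 37 C. Reagent incubation: 30 min, RT.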

[2] = qHTS assay to identify small molecule antagonists of the retinoid acid receptor (RAR) signaling pathway - cell viability counter screen (AID 1159551); note: nearly all actives have a fitted effect of over 35% in size
Procedure, shortened: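 Following overnight attachment, C3RL4 reporter cells received DMSO-dissolved compounds and then retinol (1 uM final). Six hours later at 37 C, ATP content was measured by CellTiter-Glo luminescence.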

[3] = qHTS assay to identify small molecule antagonists of the retinoic acid receptor (RAR) signaling pathway (AID 1159552; note: nearly all actives have a fitted effect of over 50% in size)
Procedure, shortened: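 Antagonism of retinol-induced RARE reporter activity was measured in C3RL4 cells. Exposure to compounds and 1 uM final retinol lasted 6 hr at 37 C, with luminescence as endpoint.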

[4] = qHTS assay to identify small molecule agonists of the retinoic acid receptor (RAR) signaling pathway (AID 1159553)
Procedure, shortened: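 Cell line C3RL4, RARE luciferase reporter. Treatment: compounds in DMSO, 6 hr, 37 C, 5% CO2, after overnight plating. Detection: luminescence, 30 min RT after reagent.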

[5] = qHTS assay to identify small molecule antagonists of the estrogen related receptor (ERR) signaling pathway from Tox21 library - cell viability counter screen (AID 1224834); note: nearly all actives have a fitted effect of over 30% in size
Procedure, shortened: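 Viability readout (CellTiter-Fluor fluorescence, 30 min at 37 C) multiplexed with the ERR assay; cells treated 17.5 h at 37 C with compounds delivered in DMSO.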

[6] = target: Luciferin 4-monooxygenase (Photinus pyralis) (UniProt P08659); test: qHTS assay to identify small molecule inhibitors of firefly luciferase (AID 1224835); note: nearly all actives have a fitted effect of over 25% in size; note: potency is the fitted concentration of half-maximal effect
Chain of Luciferin 4-monooxygenase (Photinus pyralis) (P08659 whole entry, looked up): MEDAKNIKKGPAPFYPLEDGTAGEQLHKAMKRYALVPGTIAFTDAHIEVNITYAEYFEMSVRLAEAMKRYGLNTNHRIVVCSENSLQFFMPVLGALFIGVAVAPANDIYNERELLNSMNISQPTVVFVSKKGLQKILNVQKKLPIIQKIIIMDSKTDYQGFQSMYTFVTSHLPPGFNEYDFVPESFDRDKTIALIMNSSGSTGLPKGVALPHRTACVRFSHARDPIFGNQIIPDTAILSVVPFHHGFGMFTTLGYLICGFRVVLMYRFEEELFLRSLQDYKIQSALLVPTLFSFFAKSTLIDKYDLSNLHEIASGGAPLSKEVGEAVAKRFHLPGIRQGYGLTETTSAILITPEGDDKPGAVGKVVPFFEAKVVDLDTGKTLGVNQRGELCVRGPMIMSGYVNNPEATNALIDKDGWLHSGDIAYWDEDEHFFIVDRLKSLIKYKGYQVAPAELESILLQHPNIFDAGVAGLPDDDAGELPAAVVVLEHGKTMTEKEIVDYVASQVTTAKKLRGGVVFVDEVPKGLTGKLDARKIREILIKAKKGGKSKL
Procedure, shortened: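 Quantitative HTS format; KM concentrations of both substrates. Purified P. pyralis FLuc activity quantified from luminescence images.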

[7] = qHTS assay to identify small molecule agonists of the constitutive androstane receptor (CAR) signaling pathway - cell viability counter screen (AID 1224836); note: nearly all actives have a fitted effect of over 45% in size
Procedure, shortened: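 Double-stable HepG2 hepatoma cells (hCAR plus CYP2B6-2.2kb) are treated for 23 h at 37 C with test compounds in 15-point concentration series. PK11195 at 0.75 uM final is co-added. Cell viability is quantified by CellTiter-Fluor.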

[8] = target: Nuclear receptor subfamily 1 group I member 3 (Homo sapiens) (UniProt Q14994); test: qHTS assay to identify small molecule antagonists of the constitutive androstane receptor (CAR) signaling pathway (AID 1224838);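 note: HepG2 cells stably expressing hCAR with CYP2B6 luciferase reporter stimulated by CITCO; nearly all actives have a fitted effect of over 40% in size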
Chain of Nuclear receptor subfamily 1 group I member 3 (Homo sapiens) (Q14994 whole entry, looked up): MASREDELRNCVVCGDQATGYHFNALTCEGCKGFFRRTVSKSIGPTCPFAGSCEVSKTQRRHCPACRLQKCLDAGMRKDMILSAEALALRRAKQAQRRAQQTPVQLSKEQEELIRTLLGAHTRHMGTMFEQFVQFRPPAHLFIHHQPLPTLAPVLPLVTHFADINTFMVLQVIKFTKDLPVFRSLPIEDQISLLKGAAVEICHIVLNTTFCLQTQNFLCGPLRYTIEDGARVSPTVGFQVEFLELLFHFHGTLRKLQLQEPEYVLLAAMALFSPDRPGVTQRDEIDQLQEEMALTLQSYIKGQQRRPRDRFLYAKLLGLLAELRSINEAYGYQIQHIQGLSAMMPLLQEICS
Procedure, shortened: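 Quantitative HTS in double-stable HepG2-CYP2B6-hCAR cells. After 4 h plating, cells get compound (15 concentrations) and CITCO at 50 nM final, incubate 24 h at 37 C, then ONE-Glo luminescence is read.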

[9] = target: Nuclear receptor subfamily 1 group I member 3 (Homo sapiens) (UniProt Q14994); test: qHTS assay to identify small molecule agonists of the constitutive androstane receptor (CAR) signaling pathway (AID 1224839);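 note: HepG2 cells stably carrying human CAR and a CYP2B6 luciferase reporter; nearly all actives have a fitted effect of over 15% in size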
Procedure, shortened: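 Readout: firefly luciferase luminescence via ONE-Glo. System: HepG2 double-stable for hCAR and CYP2B6-2.2kb. Conditions: 15-point compound titration, PK11195 at 0.75 uM final, 24 h incubation.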

[10] = qHTS assay to identify small molecule antagonists of the estrogen related receptor signaling pathway with the pleiotropic PPARgamma coactivator (PGC) from Tox21 10K library - cell viability counter screen (AID 1224840; active = well fitted cell-killing curve with a large enough effect in the repeat runs, not every such curve was filed as active; note: nearly all actives have a fitted effect of over 40% in size)
Procedure, shortened: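 Compounds in DMSO, alongside positive and negative controls, were pinned onto PGC/ERR cells (2,000 per well). Exposure lasted 17.5 hours at 37 C, followed by a 30-minute CellTiter-Fluor incubation and fluorescence reading.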

[11] = target: Thyrotropin receptor (Homo sapiens) (UniProt P16473); test: qHTS assay to identify small molecule agonists of the thyroid stimulating hormone receptor (TSHR) signaling pathway (AID 1224843; calls by dose curve; note: nearly all actives have a fitted effect of over 45% in size)
Chain of Thyrotropin receptor (Homo sapiens) (P16473 whole entry, looked up): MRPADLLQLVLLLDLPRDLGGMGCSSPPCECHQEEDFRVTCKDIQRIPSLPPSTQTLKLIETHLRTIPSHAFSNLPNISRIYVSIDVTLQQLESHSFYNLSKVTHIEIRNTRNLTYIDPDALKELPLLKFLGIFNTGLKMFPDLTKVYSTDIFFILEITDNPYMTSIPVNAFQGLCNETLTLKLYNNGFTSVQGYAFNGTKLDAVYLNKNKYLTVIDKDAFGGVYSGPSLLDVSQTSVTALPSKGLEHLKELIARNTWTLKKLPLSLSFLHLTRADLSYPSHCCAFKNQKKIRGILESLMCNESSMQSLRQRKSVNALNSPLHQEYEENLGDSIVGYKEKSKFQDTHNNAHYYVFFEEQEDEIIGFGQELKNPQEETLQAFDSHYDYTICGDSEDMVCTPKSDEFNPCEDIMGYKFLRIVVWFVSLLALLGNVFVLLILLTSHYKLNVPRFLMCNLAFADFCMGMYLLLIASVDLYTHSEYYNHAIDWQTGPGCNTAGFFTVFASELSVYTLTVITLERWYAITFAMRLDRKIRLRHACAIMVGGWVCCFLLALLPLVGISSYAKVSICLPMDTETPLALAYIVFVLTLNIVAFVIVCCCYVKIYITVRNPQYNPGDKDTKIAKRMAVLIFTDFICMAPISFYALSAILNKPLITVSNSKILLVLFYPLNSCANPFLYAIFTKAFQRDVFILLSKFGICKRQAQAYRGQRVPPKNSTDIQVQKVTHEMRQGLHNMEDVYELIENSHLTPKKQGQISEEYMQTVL
Procedure, shortened: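 TSHR-expressing HEK293 cells (800 per well) were exposed to compounds for 30 min at room temperature. cAMP was then detected by HTRF competition with cAMP-d2 and anti-cAMP cryptate, read after 1 h at room temperature. Fifteen concentrations, triplicate.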

[12] = qHTS assay to identify small molecule agonists of H2AX (AID 1224845; active = well fitted activation curve with a large enough effect in the signal ratio in the repeat runs, not every such curve was filed as active; the % refers to the signal ratio)
Procedure, shortened: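 Wild-type CHO-K1 cells plated overnight, then exposed 3 hr at 37C to compounds at 15 concentrations (0.76% DMSO). Lysed, then HTRF anti-pH2AX(S139)-cryptate/anti-H2AX-d2 detection after 24 hr at room temperature; emissions 665 and 620 nm.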

[13] = qHTS assay to identify small molecule agonists of the hypoxia (HIF-1) signaling pathway (AID 1224846; active = well fitted activation curve with a large enough effect in the signal ratio in the repeat runs, not every such curve was filed as active; the % refers to the signal ratio)
Procedure, shortened: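 Measured by blue/green FRET after loading CCF4-AM: beta-lactamase expressed from a hypoxia response element in ME-180 cells. Test agents were delivered in DMSO and left 17 hrs; cells had been plated 5 hrs earlier in low-serum (0.5% dialyzed FBS) medium.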

[14] = qHTS assay to identify small molecule agonists of H2AX - cell viability counter screen (AID 1224847; calls by dose curve; note: top concentration of the series differs between compounds; nearly all actives have a fitted effect of over 30% in size)
Procedure, shortened: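 For this counter screen, overnight-attached CHO-K1 cells received test compounds (15 concentrations, 0.76% DMSO final); 3 hr later at 37C, CellTiter-Glo reagent was added and luminescence recorded after 30 min at room temperature.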

[15] = qHTS RealTime-Glo MT Cell Viability Assay in HepG2 cells - 24 hour (AID 1224867); note: nearly all actives have a fitted effect of over 50% in size
Procedure, shortened: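 Real-time, nonlytic viability: 600 HepG2 cells/well mixed with NanoLuc enzyme plus prosubstrate; 5 h settle, compound (DMSO) added by pintool; luminescence monitored over 40 h at 37 C.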

[16] = qHTS assay to identify small molecule antagonists of the constitutive androstane receptor (CAR) signaling pathway - cell viability counter screen (AID 1224837); note: nearly all actives have a fitted effect of over 45% in size
Procedure, shortened: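 Fluorescence from CellTiter-Fluor served as the viability signal. Human hepatoma HepG2 cells stably bearing hCAR and CYP2B6-2.2kb received compound plus CITCO (50 nM final) for 23 hr.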

[17] = qHTS assay to identify small molecule agonists of the hypoxia (HIF-1) signaling pathway - cell viability counter screen (AID 1224844; calls by dose curve; note: nearly all actives have a fitted effect of over 50% in size)
Procedure, shortened: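 Luminescent ATP content (CellTiter-Glo, 30 min, room temperature) served as the viability measure in HRE-bla ME-180 cells exposed to compounds for 17 hrs in low-serum medium (0.5% dialyzed FBS).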

[18] = qHTS assay to identify small molecule antagonists of the estrogen related receptor signaling pathway with the pleiotropic PPARgamma coactivator (PGC) from Tox21 10K library (AID 1224841; call rule not given here)
Procedure, shortened: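 Compound exposure ran 18 hours at 37 C in PGC/ERR cells (2,000/well) that had first rested 6 hours in a 37 C/5% CO2 incubator. Luciferase activity was then detected with One-Glo after a 30-minute room-temperature step.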

[19] = qHTS assay to identify small molecule antagonists of the estrogen related receptor (ERR) signaling pathway from Tox21 library (AID 1224848); note: nearly all actives have a fitted effect of over 50% in size
Procedure, shortened: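 Cells: ERR line, 2,000/well; 6 h preincubation 37 C/5% CO2. Cpd in DMSO via pin tool; 18 h, 37 C. ONE-Glo, 30 min RT, luminescence.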

[20] = qHTS assay to identify small molecule agonists of the estrogen related receptor (ERR) signaling pathway from Tox21 library (AID 1224849; calls by dose curve; note: nearly all actives have a fitted effect of over 15% in size); conditions: ERR reporter cell line, ONE-Glo luciferase, 18 h; at 92.4 µM (top of the series) unless noted
Procedure, shortened: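 We plated ERR reporter cells, waited 6 h, added compounds in DMSO by pin tool and incubated them 18 h at 37 C. ONE-Glo was then added and luminescence read after 30 min.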

SMILES	outcome [1]	outcome [2]	outcome [3]	Potency [4]	outcome [5]	Potency [6]	outcome [7]	Potency [8]	Potency [9]	outcome [10]	outcome [11]	outcome [12]	outcome [13]	outcome [14]	outcome [15]	outcome [16]	outcome [17]	outcome [18]	Potency [19]	activity change, positive = activation [20] [%]
O=NN(CCCl)C(=O)NC1CCCCC1	inactive	inactive	inactive	inactive	inactive	inactive	inactive	inactive	inactive	inactive	inactive	inactive	inactive	inactive	inactive	–	–	–	–	–
C=CC(=O)CCCCC	inactive	inactive	–	–	inactive	inactive	inactive	inactive	inactive	inactive	inactive	inactive	inactive	–	inactive	inactive	inactive	–	–	–
C=C(C)[C@@H]1CC=C(C)CC1	inactive	inactive	–	–	inactive	inactive	inactive	–	inactive	inactive	–	inactive	inactive	inactive	inactive	–	inactive	–	–	–
CC(C)C1OCCN1CCOC(=O)NCCCCCCNC(=O)OCCN1CCOC1C(C)C (centres undefined)	inactive	inactive	inactive	inactive	inactive	inactive	inactive	inactive	inactive	inactive	inactive	inactive	inactive	inactive	inactive	–	–	–	–	–
C=CC/C=C/C	inactive	inactive	inactive	inactive	inactive	inactive	inactive	–	–	–	–	inactive	inactive	inactive	inactive	inactive	inactive	–	–	–
CC/C=C\CCOC(=O)c1ccccc1O	inactive	inactive	inactive	inactive	inactive	17.8 µM (active)	inactive	inactive	inactive	inactive	–	inactive	inactive	–	inactive	–	inactive	inactive	inactive	2.25
CCOc1ccccc1OCC1CNCCO1 (centres undefined)	inactive	inactive	inactive	inactive	inactive	inactive	inactive	inactive	inactive	inactive	inactive	inactive	inactive	inactive	inactive	–	–	–	–	–
O=Cc1ccccc1Cl	inactive	inactive	inactive	inactive	inactive	inactive	inactive	inactive	inactive	inactive	–	inactive	inactive	inactive	inactive	–	–	inactive	inactive	4.09
C[C@@H](O)C(=O)O	inactive	inactive	inactive	inactive	inactive	inactive	inactive	inactive	inactive	inactive	inactive	inactive	inactive	inactive	inactive	–	inactive	–	–	–
